Measured values taken from PubChem BioAssay (EPA / NIEHS).
Values joined by “and” are separate entries in the source; they are usually repeats but may differ in a detail not shown here. Identical values can stand only once. Records with an inconclusive call do not appear. The source holds several records for some structures; these can differ, active in one and inactive in another. Active and inactive are the calls of the source. Rule for the calls: active = hit-call score of the fitted dose curve at least 0.9, where 1 is the maximum; inconclusive = response in the unintended direction; inactive = score below 0.9.

Assay: CCTE_Shafer_MEA_acute_AB: CCTE's Alamar Blue Assay for Cytotoxicity in the Neural Acute Assay, Shafer Lab (AID 2284069);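 note: active compounds lower the viability signal compared with DMSO wells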
Method in brief: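 Resazurin reduction (CellTiter Blue, 1:6 in fresh medium) read at ex 544/em 590 nm marks viability loss relative to DMSO. Cells: primary rat cortical neuron networks on microelectrode arrays, treated after baseline recording at 13 or 15 days in vitro.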
With `CCSC(=O)N(CC)C1CCCCC1` the outcome was “inactive”. In the case of `O=C(O)C(F)(F)C(F)(F)C(F)(F)C(F)(F)C(F)(F)F`, the outcome is reported as “inactive”. With `Oc1ccc(C(c2ccc(O)cc2)(C(F)(F)F)C(F)(F)F)cc1` the outcome was “inactive”. With `C=CC(N)=O` the outcome was “inactive”. With `COS(=O)(=O)OC` the outcome was “inactive”. For `CO/C=C(/C(=O)OC)c1ccccc1COc1cccc(C(F)(F)F)n1`, the outcome was “inactive”. With `CCCN(CCC)N=O` the outcome was “inactive”. For `CN(C)CCO`, the outcome was “inactive”. For `ClC1=C(Cl)[C@]2(Cl)[C@@H]3[C@@H](Cl)[C@H]4O[C@H]4[C@@H]3C1(Cl)C2(Cl)Cl`, the outcome was “inactive”. For `CCCCCCCCCc1ccc(O)cc1`, the outcome was “inactive”. With `CCCCCCCCCC[N+](C)(C)CCCCCCCCCC` the AC50 was 20 µM (active). With `CC(c1ccc(O)cc1)(c1ccc(O)cc1)c1ccc(O)cc1` the outcome was “inactive”. In the case of `ClC1=C(Cl)[C@]2(Cl)[C@@H]3[C@H]4C[C@H]([C@@H]5O[C@H]45)[C@@H]3[C@@]1(Cl)C2(Cl)Cl`, the outcome is reported as “inactive”. For `Clc1ccc(C(Cl)(Cl)Cl)cc1`, the outcome was “inactive”. With `CC#Cc1cc(C)nc(Nc2ccccc2)n1` the outcome was “inactive”. In the case of `COc1ccc(O)c(C(C)(C)C)c1`, the outcome is reported as “inactive”. In the case of `ClC1=C(Cl)[C@]2(Cl)[C@@H]3[C@@H]4C[C@@H]([C@H]5O[C@@H]45)[C@@H]3[C@@]1(Cl)C2(Cl)Cl`, the outcome is reported as “inactive”. In the case of `CCC(C)(CC)c1cc(NC(=O)c2c(OC)cccc2OC)on1`, the outcome is reported as “inactive”. For `CCC(C)(c1ccc(O)cc1)c1ccc(O)cc1`, the outcome was “inactive”. With `O=C(NC(=O)c1c(F)cccc1F)Nc1cc(Cl)c(OC(F)(F)C(F)F)c(Cl)c1` the outcome was “inactive”. With `ClC(Cl)=C(c1ccc(Cl)cc1)c1ccc(Cl)cc1` the outcome was “inactive”.

Assay: CCTE_Shafer_MEA_dev_AB: CCTE's Alamar Blue Assay for Cytotoxicity in the Neural Network Formation Assay, Shafer Lab (AID 2284083);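 note: resazurin reduction fluorescence as viability of cultured neurons; twelve days of exposure from plating with re-dosing on DIV 5 and 9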
Method in brief: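 Resazurin fluorescence, relative to DMSO, gauges viability after twelve days of exposure that began at plating of rat cortical neurons (1.5 x 10^5 cells/well, 48-well MEA); treatment renewed with full medium exchange on DIV 5 and 9.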
In the case of `c1cc2ccc3cccc4ccc(c1)c2c34`, the outcome is reported as “inactive”. For `Oc1ccc(C(c2ccc(O)cc2)(C(F)(F)F)C(F)(F)F)cc1`, the AC50 was 16 µM (active) and the outcome was “inactive”. With `C=CC(N)=O` the outcome was “inactive”. With `O=S(=O)(O)C(F)(F)C(F)(F)C(F)(F)C(F)(F)C(F)(F)C(F)(F)F` the outcome was “inactive”. For `CO/C=C(/C(=O)OC)c1ccccc1COc1cccc(C(F)(F)F)n1`, the AC50 was 856 nM (active) and 1.12 µM (active). In the case of `NS(=O)(=O)C(F)(F)C(F)(F)C(F)(F)C(F)(F)C(F)(F)C(F)(F)C(F)(F)C(F)(F)F`, the AC50 is reported as 24 µM (active) and the outcome is reported as “inactive”. In the case of `ClC1=C(Cl)[C@]2(Cl)[C@@H]3[C@@H](Cl)[C@H]4O[C@H]4[C@@H]3C1(Cl)C2(Cl)Cl`, the AC50 is reported as 23.9 µM (active). For `Clc1ccc(C(c2ccccc2Cl)C(Cl)(Cl)Cl)cc1` (stereo not given), the AC50 was 6.13 µM (active). In the case of `ClC1=C(Cl)[C@]2(Cl)[C@@H]3[C@@H]4C[C@@H]([C@H]5O[C@@H]45)[C@@H]3[C@@]1(Cl)C2(Cl)Cl`, the AC50 is reported as 22.4 µM (active). In the case of `CCC(C)(c1ccc(O)cc1)c1ccc(O)cc1`, the outcome is reported as “inactive”. For `ClC(Cl)=C(c1ccc(Cl)cc1)c1ccc(Cl)cc1`, the AC50 was 6.02 µM (active). In the case of `CCOP(=S)(OCC)SCSC(C)(C)C`, the AC50 is reported as 18.7 µM (active) and 82.5 µM (active).
